Nrf2 block: Nrf2 qHTS screen for inhibitors; A549 ARE-Fluc reporter, luciferase luminescence, 18-24 h; Potency, µM (top dose mostly 46 µM), usual class: inhibitors; 360,000 tested, 2.1% active; AID 504444, 2011; further: nearly all actives have a fitted effect of over 60% in size
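A549 ARE_Fluc cells (5000/well, 5% FBS OPTI-MEM) pre-incubated 2 h, then treated with compounds 18-24 h at 37C/5% CO2 in concentration-response. CellTiter-Fluor viability read first; BugLite luciferase luminescence after 15 min at room temperature gives Nrf2 activity.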
A549 tox: Nrf2 qHTS screen for inhibitors: counterscreen for cytotoxicity | A549 ARE-Fluc cells, CellTiter-Fluor viability, 18-24 h | Potency, µM (series often up to 46 µM), most hits filed as inhibitors | 390,000 tested, 0.16% active | AID 504648, 2011
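Cytotoxicity counterscreen: CellTiter-Fluor fluorescence was measured in A549 ARE_Fluc cells after 18-24 h of compound exposure in a concentration series. The subsequent BugLite luminescent read reports ARE-luciferase activity.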
Nrf2 activator: qHTS of Nrf2 Activators. AREc32 ARE-luciferase reporter (MCF7-derived line), luminescence, 24 h. Potency, µM (top dose mostly 46.1 µM), actives largely listed as activators. 410,000 tested, 0.31% active; further: nearly all actives have a fitted effect of over 65% in size
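Reporter line AREc32 (ARE-Fluc), seeded overnight in OPTI-MEM with 5% FBS; compound pin-transferred, 24 hr at 37 deg C, 5% CO2; luminescent read-out.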
PTAP TSG101 blk: qHTS Assay for Iinhibitors of HIV-1 Budding by Blocking the Interaction of PTAP/TSG101; Fluorescence polarization, FITC-PTAP peptide / Tsg101 binding; Potency, µM (top dose mostly 115 µM), most hits filed as inhibitors; 340,000 tested, under 10 active; active means well fitted inhibition curve with a large enough effect in the main read-out, with a control signal flat, not every such curve was filed as active; inconclusive means small, poorly fitted or top-dose-only effect, or effect the other way, or a change in a side signal; inactive means no such curve, though single readings can be large or run the other way
Target sequence (Q99816 whole entry, looked up): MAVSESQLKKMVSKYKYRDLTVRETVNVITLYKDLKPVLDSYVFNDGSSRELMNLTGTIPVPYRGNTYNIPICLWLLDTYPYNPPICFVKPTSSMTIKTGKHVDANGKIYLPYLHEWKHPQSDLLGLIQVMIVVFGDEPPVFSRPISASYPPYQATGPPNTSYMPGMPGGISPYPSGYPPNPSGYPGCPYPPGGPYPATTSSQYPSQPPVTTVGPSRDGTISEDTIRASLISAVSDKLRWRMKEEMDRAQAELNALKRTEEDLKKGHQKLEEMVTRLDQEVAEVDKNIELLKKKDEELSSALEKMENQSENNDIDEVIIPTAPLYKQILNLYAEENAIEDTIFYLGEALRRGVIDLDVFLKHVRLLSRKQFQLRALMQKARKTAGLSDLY
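Compounds were pin-transferred onto Tsg101 binding domain (10 uM final) in HEPES pH 7.5 buffer, then FITC-PTAP peptide was added at 50 nM final. After 20 min at RT, polarization reported peptide displacement across a qHTS concentration series.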
Glioma ERSR ind: qHTS for Inducers of the Endoplasmic Reticulum Stress Response (ERSR) in Human Glioma: qHTS. U87-MG GRP78 promoter luciferase reporter, 16 h. Potency, µM, actives largely listed as activators. 420,000 tested, 0.02% active; further: series mostly up to about 76 µM; nearly all actives have a fitted effect of over 35% in size
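Stably transfected U87-MG glioma cells carrying a GRP78-based luciferase sensor; 16 h compound incubation. Luminescence end-point read 10 min after Bright-Glo addition at room temperature.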
miR-21 reporter: qHTS Assay for Modulators of miRNAs and/orActivators of miR-21. HeLa miR-21 FLuc reporter, luciferase, 48 h. Potency, µM (titrated, usually from 38.3 µM), usual class: activators. 340,000 tested, under 10 active. AID 2288, 2010;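 further: miR-21 action dims this reporter so a rising signal means less miR-21 action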
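HeLa cells stably expressing CMV-driven firefly luciferase with a downstream miR-21 binding sequence, endogenously expressing miR-21, were treated with titrations (up to about 40uM final) for 48 hours at 37 degree Celsius. Luciferase luminescence was read after lysis.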
A number is an active result. Shown are actives, neighbours in structure and some others; about 2.1% of the full set was active somewhere. Unless noted, the call rests on the fitted dose curve; in most records, active means well fitted curve in the direction sought with a large enough effect; inconclusive means small, poorly fitted or top-dose-only effect, or another doubt; inactive means no such curve, though single readings can be large; an effect the other way counts as inactive or inconclusive.

How did O=C(CNC(=S)N(Cc1ccccc1)Cc1ccccc1F)NCc1ccc(Cl)cc1 do in these assays?
Nrf2 block: 26µM; A549 tox: inconclusive; Nrf2 activator: inactive; PTAP TSG101 blk: inactive; Glioma ERSR ind: inactive; miR-21 reporter: inactive

What do the screens show for `Cc1cccc2c3c(ccc12)C1=C(C(=O)C3=O)[C@@H](C)CO1`?
Glioma ERSR ind: inactive

Results for Cc1ccc(S(=O)(=O)Nc2cc3c(cc2NCc2ccccc2)n(C)c(=O)n3C)cc1 ?
Nrf2 block: inconclusive; A549 tox: inactive; Nrf2 activator: inconclusive; Glioma ERSR ind: inactive; miR-21 reporter: inactive

What do the screens show for `CSc1ncccc1C(=O)NCCN1Cc2ccccc2OC(c2ccccc2F)C1` (stereo not given)?
Glioma ERSR ind: inactive

Results for COc1ccc(C2Nc3ccccc3C(=O)N2Cc2ccccc2)cc1OCc1ccc(NC(C)=O)cc1 (stereo not given) ?
Nrf2 block: inactive; A549 tox: inactive

How did COc1ccc(OC2=NS(=O)(=O)c3ccccc32)cc1 do in these assays?
Nrf2 block: inactive; A549 tox: inactive

How did Cc1ccc(NC(=O)CCCN2C(=O)c3cccc4cccc(c34)C2=O)cc1 do in these assays?
Nrf2 block: 14.6µM; A549 tox: inconclusive; Nrf2 activator: inactive; PTAP TSG101 blk: inactive; Glioma ERSR ind: inactive; miR-21 reporter: inactive

How did COC(=O)c1ccccc1-c1cc(C)cc2c1OC(CNC(=O)C1CCCO1)C2 (stereo not given) do in these assays?
Glioma ERSR ind: inactive

What do the screens show for `O=C(c1cc(-c2ccco2)on1)N1CCc2ccccc2C1`?
Nrf2 block: inconclusive; A549 tox: inactive; Nrf2 activator: 14µM; PTAP TSG101 blk: inactive; Glioma ERSR ind: inactive; miR-21 reporter: inactive

How did CC(C)NC(=O)c1cn([C@H]2CC[C@@H](NC(=O)/C=C/c3cccs3)CC2)nn1 do in these assays?
Glioma ERSR ind: inactive

Results for Cn1nnnc1Sc1ncnc2scc(-c3cccc4ccccc34)c12 ?
Nrf2 block: inconclusive; A549 tox: inactive; Nrf2 activator: 7.1µM; PTAP TSG101 blk: inactive; Glioma ERSR ind: inactive

What do the screens show for `Cn1nnnc1Sc1ncnc2scc(-c3ccccc3Br)c12`?
Nrf2 block: 21µM; A549 tox: inactive; Nrf2 activator: inconclusive; PTAP TSG101 blk: inactive; Glioma ERSR ind: inactive

Results for Nc1nc(-c2ccco2)nn1C(=O)c1ccccc1Cl ?
Nrf2 block: 1.84µM; A549 tox: inactive; Nrf2 activator: inactive; PTAP TSG101 blk: inactive; Glioma ERSR ind: inactive; miR-21 reporter: inactive

How did Cc1cc(C)c2sc(N(CCCN(C)C)C(=O)c3ccc(Br)s3)nc2c1 do in these assays?
Nrf2 block: 14.6µM; A549 tox: inconclusive; Nrf2 activator: inactive; PTAP TSG101 blk: inactive; Glioma ERSR ind: inactive; miR-21 reporter: inactive

Results for COCC(C)NC(=O)CCS(=O)(=O)c1nc(-c2ccc(OC)cc2)cc(C(F)(F)F)n1 (stereo not given) ?
Nrf2 block: inactive; A549 tox: inactive; Nrf2 activator: 16µM; PTAP TSG101 blk: inactive; Glioma ERSR ind: inactive; miR-21 reporter: inactive

Results for Cc1ccccc1C(=O)NC1(C(F)(F)F)C(=O)Nc2c1c(=O)[nH]c(=O)n2-c1ccc(F)cc1 (stereo not given) ?
Nrf2 block: inactive; A549 tox: inactive; Nrf2 activator: inactive; Glioma ERSR ind: inactive; miR-21 reporter: inactive

What do the screens show for `COc1cc(OC)c(NC(=S)Nc2cc(Cl)cc(Cl)c2)cc1Cl`?
Nrf2 block: 21µM; A549 tox: inactive; Nrf2 activator: inactive; PTAP TSG101 blk: inactive; Glioma ERSR ind: inactive; miR-21 reporter: inactive

What do the screens show for `N#Cc1c(NC(=O)CSc2nc(N)cc(=O)[nH]2)sc2c1CCCCCC2`?
Nrf2 block: 7.3µM; A549 tox: inactive; Nrf2 activator: inactive; PTAP TSG101 blk: inactive; Glioma ERSR ind: inactive; miR-21 reporter: inactive

What do the screens show for `CC(C)(C)c1ccc(C(=O)C[n+]2ccc(Cl)c3ccc(Cl)cc32)cc1`?
Glioma ERSR ind: inactive

Results for O=C(NC1CCCCC1)N(c1ccccc1)c1nnc(-c2cccc([N+](=O)[O-])c2)s1 ?
Nrf2 activator: 3.2µM; Glioma ERSR ind: inactive

Results for CN(C)c1cccc(NC2=CC(=[N+]3CCOCC3)CC(C)(C)C2)c1 ?
Nrf2 block: inactive; A549 tox: inactive; Nrf2 activator: inactive; PTAP TSG101 blk: inactive; Glioma ERSR ind: inactive; miR-21 reporter: inactive

What do the screens show for `Clc1cccc(CNc2ncnc3nc[nH]c23)c1`?
Glioma ERSR ind: inactive

What do the screens show for `COc1cc(C(=O)Nc2ccc(S(=O)(=O)Nc3nccc(C)n3)cc2)cc(OC)c1OC`?
Nrf2 block: inactive; A549 tox: inactive; Nrf2 activator: inactive; PTAP TSG101 blk: inactive; Glioma ERSR ind: 31.6µM; miR-21 reporter: inactive

What do the screens show for `Cc1cccc(N2CCN(C(=O)CS(=O)(=O)Cc3nc(-c4ccccc4F)oc3C)CC2C)c1` (stereo not given)?
Nrf2 block: 16µM; A549 tox: inactive; Nrf2 activator: inactive; PTAP TSG101 blk: inactive; Glioma ERSR ind: inactive; miR-21 reporter: inactive

How did CN(C)c1ccc(/C=C/c2ccnc3ccccc23)cc1Br do in these assays?
Glioma ERSR ind: inactive

Results for Cc1nn(CC(=O)N2CCN(c3ccccn3)CC2)c(=O)c2cc3sccc3n12 ?
Nrf2 block: 29µM; A549 tox: inconclusive; Nrf2 activator: inactive; PTAP TSG101 blk: inactive; Glioma ERSR ind: inactive; miR-21 reporter: inactive

How did COc1ccc(-n2c3c(c(=O)[nH]c2=O)C(C(F)(F)F)(C(F)(F)F)N=C(CC(C)C)N3)cc1 do in these assays?
Nrf2 block: inconclusive; A549 tox: inactive; Nrf2 activator: inactive; PTAP TSG101 blk: inactive; Glioma ERSR ind: inactive; miR-21 reporter: inactive

How did CN(C)CCOC1=Cc2ccccc2Sc2ccc(Cl)cc21 do in these assays?
Glioma ERSR ind: inactive

Results for CCCSC1=N/C(=C\C=C\c2ccco2)C(=O)S1 ?
Nrf2 block: inactive; A549 tox: inactive; Nrf2 activator: 10µM; PTAP TSG101 blk: inactive; Glioma ERSR ind: inactive; miR-21 reporter: inactive

Assay outcomes (PubChem)
